NPSR antag: qHTS Assay for Antagonists of the Neuropeptide S Receptor: cAMP Signal Transduction | AID 1461, 2008 | actives 1% (n = 220,000) | Potency, µM (highest dose often 38.3 µM), for the others: at the top dose activity change, negative = inhibition, most hits filed as inhibitors | CHO-NPSR cells, cAMP TR-FRET, antagonist mode; also: nearly all actives have a fitted effect of over 50% in size
Target sequence (Q6W5P4 whole entry, looked up): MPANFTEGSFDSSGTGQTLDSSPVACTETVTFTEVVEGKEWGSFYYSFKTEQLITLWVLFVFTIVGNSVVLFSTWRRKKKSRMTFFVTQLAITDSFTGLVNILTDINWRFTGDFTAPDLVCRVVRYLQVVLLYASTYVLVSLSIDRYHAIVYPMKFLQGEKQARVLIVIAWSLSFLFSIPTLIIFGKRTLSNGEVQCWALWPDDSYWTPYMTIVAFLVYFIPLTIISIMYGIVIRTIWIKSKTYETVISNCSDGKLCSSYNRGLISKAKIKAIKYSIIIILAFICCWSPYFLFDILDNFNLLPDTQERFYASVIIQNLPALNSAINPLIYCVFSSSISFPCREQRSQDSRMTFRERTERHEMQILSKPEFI
Tau ThT inhib: qHTS for Inhibitors of Tau Fibril Formation, Thioflavin T Binding. Microtubule-associated protein tau (Homo sapiens), P10636. actives 2.1% (n = 270,000). Potency, µM (series often up to 57.4 µM), for the others: top-dose activity, negative = inhibition, usual class: inhibitors. AID 1460, 2008. recombinant tau K18 P301L, heparin-induced fibrillization, ThT fluorescence; also: nearly all actives have a fitted effect of over 55% in size
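Tau K18 P301L fragment (15 uM unlabeled plus 0.24 uM Alexa 594-labeled) in 100 mM sodium acetate pH 7 with compound, fibrillization induced by 20 uM heparin for 6 hr at 37 C. Thioflavin T (30 uM) added, fluorescence read after 1 hr (ex 450, em 510 nm).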
ALDH1A1 inh: qHTS Assay for Inhibitors of Aldehyde Dehydrogenase 1 (ALDH1A1); Potency, µM (doses to about 75.3 µM), inactives show top-dose activity, negative = inhibition, actives largely listed as inhibitors; AID 1030, 2008; Purified ALDH1A1, NADH fluorescence, propionaldehyde substrate; Aldehyde dehydrogenase 1A1 (Homo sapiens), P00352; actives 7.3% (n = 220,000); active = well fitted inhibition curve with a large enough effect, not every such curve was filed as active; inconclusive = small, poorly fitted or top-dose-only effect, or another doubt; inactive = no such curve, though single readings can be large or run the other way;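 also: plate controls were no enzyme wells and a reference inhibitor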
Tau FP inhib: qHTS for Inhibitors of Tau Fibril Formation, Fluorescence Polarization | Microtubule-associated protein tau (Homo sapiens), P10636 | K18 P301L tau heparin fibrillization, Alexa594 FP, 6 h | Potency, µM (series often up to 57.7 µM), without a hit: at the highest dose activity, negative = inhibition, hits mostly inhibitors | actives 0.39% (n = 280,000); also: nearly all actives have a fitted effect of over 55% in size
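Human tau K18 […] P301L fragment, 15 uM unlabeled plus 0.24 uM Alexa 594-labeled tau (final), with compound and 20 uM heparin in 100 mM sodium acetate pH 7; 6 hr at 37 C, then Alexa 594 FP read.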
Tau fluor cs: Counterscreen qHTS for Inhibitors of Tau Fibril Formation, Fluorescence Polarization; tau K18 P301L (four-repeat tau fragment) Alexa594 fluorescence, heparin fibrillization; Potency, µM (highest dose often 57.7 µM), for inactives: at the top dose activity change, negative = decrease; AID 1463, 2008; actives 0.93% (n = 280,000); also: nearly all actives have a fitted effect of over 55% in size
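Human K18 P301L tau (15 uM unlabeled plus 0.24 uM Alexa 594-labeled, final) in 100 mM sodium acetate pH 7 was mixed with compound and 20 uM heparin and incubated 6 hr at 37 C.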
HPGD block: qHTS Assay for Inhibitors of HPGD (15-Hydroxyprostaglandin Dehydrogenase) | AID 894, 2007 | Potency, µM, for inactives: top-dose activity change, negative = inhibition, most hits filed as inhibitors | 15-hydroxyprostaglandin dehydrogenase [NAD(+)] (Homo sapiens), P15428 | purified HPGD, NADH fluorescence kinetic, PGE2 substrate | actives 4.3% (n = 150,000); active = well fitted inhibition curve with a large enough effect, not every such curve was filed as active; inconclusive = small, poorly fitted or top-dose-only effect, or another doubt; inactive = no such curve, though single readings can be large or run the other way
Target sequence (P15428 whole entry, looked up): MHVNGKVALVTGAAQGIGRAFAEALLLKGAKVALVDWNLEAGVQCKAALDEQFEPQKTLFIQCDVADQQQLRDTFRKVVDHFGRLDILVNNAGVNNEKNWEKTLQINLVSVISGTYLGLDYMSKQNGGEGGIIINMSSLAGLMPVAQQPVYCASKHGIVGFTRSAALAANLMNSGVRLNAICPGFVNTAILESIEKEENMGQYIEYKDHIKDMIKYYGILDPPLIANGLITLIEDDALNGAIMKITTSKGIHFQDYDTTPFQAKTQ
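20 nM HPGD preincubated 15 min at room temperature with compound in 50 mM Tris-HCl pH 8, 0.01% Tween 20. Started with 1 mM NAD+ and 30 uM prostaglandin E2; NADH fluorescence (360/450 nm) read 5 times over 30-s intervals, last minus first.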
* = called active by the depositor; [ ] = dose if it differs, or a comment. Shown are actives, neighbours in structure and some others; about 9.5% of the full set was active somewhere. Unless noted, calls follow the shape of the dose curve; as a rule, active = well fitted curve in the direction sought with a large enough effect; inconclusive = small, poorly fitted or top-dose-only effect, or another doubt; inactive = no such curve, though single readings can be large; an effect the other way counts as inactive or inconclusive. Unless noted, % is scaled to controls: 0 for no effect and ±100 for the full control effect; potency is read from the fitted curve at half-maximal effect.

For COc1ccc(-c2nc3ccccc3c(=O)n2NC(=S)N(C)C)cc1 the results were NPSR antag 11%, Tau ThT inhib inconclusive, ALDH1A1 inh 4µM*, Tau FP inhib inconclusive, Tau fluor cs -17% and HPGD block 14µM*.
CC(=O)c1ccc(NC(=O)c2cc(-c3ccc4c(c3)OCO4)on2)cc1 was read as Tau ThT inhib inconclusive, Tau FP inhib -12% and Tau fluor cs -8%.
`Cc1cc(F)ccc1S(=O)(=O)N(C(=O)c1ccncc1)c1ccc(OC(=O)c2ccncc2)cc1` gave NPSR antag -5%, Tau ThT inhib inconclusive, ALDH1A1 inh 6%, Tau FP inhib 8% and Tau fluor cs -11%.
`CCOC(=O)c1csc(NC(=O)CSc2nnnn2-c2cccc(OC)c2)n1` gave NPSR antag -10%[46.1 µM], Tau ThT inhib -14%, ALDH1A1 inh -9%, Tau FP inhib -12%, Tau fluor cs -16% and HPGD block -12%.
For CC1=NN(c2ccccc2)C(=O)/C1=C\c1c(C)[nH]n(-c2ccccc2)c1=O the results were NPSR antag 4%[46.1 µM], Tau ThT inhib inconclusive, ALDH1A1 inh -2%, Tau FP inhib 0%, Tau fluor cs -18% and HPGD block -16%.
`Cc1nnc(C)c2c(C)n(-c3ccccc3N)c(C)c12` gave NPSR antag 26%, Tau ThT inhib inconclusive, ALDH1A1 inh inconclusive, Tau FP inhib 0% and Tau fluor cs 1%.
CC(=O)c1cc(F)ccc1OCC(=O)N1CCN(c2ccc(F)cc2)CC1 was read as NPSR antag -15%, Tau ThT inhib -13%, ALDH1A1 inh 25µM*, Tau FP inhib 8% and Tau fluor cs -9%.
Screening COc1ccc(-c2ccc3c(N)c(C(=O)NC(C)C)sc3n2)cc1OC returned NPSR antag -3%, Tau ThT inhib 10µM*, Tau FP inhib inconclusive and Tau fluor cs 18µM*[quencher].
For CCOC(=O)Nc1ccc2c(c1)Nc1ccccc1S2 the results were NPSR antag 4%[46.1 µM], Tau ThT inhib 7.9µM*, ALDH1A1 inh inconclusive, Tau FP inhib -13%, Tau fluor cs 14µM*[quencher] and HPGD block -22%.
For O=C1CC(C(=O)Nc2ccc(Cl)cc2)n2ncnc2N1 (stereo unspecified) the results were NPSR antag 10%, Tau ThT inhib -8%, ALDH1A1 inh -9%, Tau FP inhib 2% and Tau fluor cs -5%.
`CC(CCc1ccccc1)NC(=O)CN1CCSc2ccccc21` (stereo unspecified) gave NPSR antag -28%, Tau ThT inhib inconclusive, ALDH1A1 inh 13µM*, Tau FP inhib -2% and Tau fluor cs inconclusive.
For COc1ccc(S(=O)(=O)Nc2ccccc2SC)cc1C the results were NPSR antag -22%[46.1 µM], Tau ThT inhib -20%, ALDH1A1 inh inconclusive, Tau FP inhib 3%, Tau fluor cs -17% and HPGD block -7%.
O=C(CSc1nnnn1C1CCCC1)N1CCN(C(=O)c2ccco2)CC1 was read as NPSR antag 3%[46.1 µM], Tau ThT inhib -14%, ALDH1A1 inh 14µM*, Tau FP inhib 2%, Tau fluor cs -3% and HPGD block -2%.
Screening CS(=O)(=O)c1ccc(S(=O)CC(=O)OCc2ccccc2)c([N+](=O)[O-])c1 (stereo unspecified) returned NPSR antag inconclusive, Tau ThT inhib inconclusive, ALDH1A1 inh 13µM*, Tau FP inhib inconclusive and Tau fluor cs -18%.
For Cc1ccc(C(=O)NCc2ccccn2)c(Cl)c1 the results were NPSR antag 9%[46.1 µM], Tau ThT inhib -7%, ALDH1A1 inh 9%, Tau FP inhib -3%, Tau fluor cs -4% and HPGD block 14µM*.
Screening CCC1=Nc2ccccc2NC2=C1C(=O)CCC2 returned NPSR antag -10%[46.1 µM], Tau ThT inhib 25µM*, ALDH1A1 inh 11µM*, Tau FP inhib inconclusive, Tau fluor cs inconclusive and HPGD block -20%.
For Cc1nc2ccccc2c(=O)n1NCc1cc(Br)cs1 the results were NPSR antag -16%[46.1 µM], Tau ThT inhib -13%, ALDH1A1 inh 1%, Tau FP inhib 4%, Tau fluor cs -16% and HPGD block -7%.
For O=[N+]([O-])c1cc(/C=N/N/C(=N/c2ccccn2)c2ccccn2)ccc1O the results were NPSR antag -41%, Tau ThT inhib inconclusive, ALDH1A1 inh -5%, Tau FP inhib -11% and Tau fluor cs -13%.
`CC(C)CC(=O)NCCCCc1ccccc1` gave NPSR antag 19%, Tau ThT inhib 7%, ALDH1A1 inh inconclusive, Tau FP inhib -2%, Tau fluor cs -5% and HPGD block 16µM*.
`COc1ccc2c(CNCc3ccco3)c(C(=O)O)n(Cc3ccc(F)cc3Cl)c2c1` gave Tau ThT inhib -9%, Tau FP inhib -6% and Tau fluor cs -11%.
For O=C1CN(C(=O)CSc2nnc(Nc3ccccc3)s2)c2ccccc2N1 the results were NPSR antag 5%, Tau ThT inhib -11%, ALDH1A1 inh 28µM*, Tau FP inhib 7%, Tau fluor cs -21% and HPGD block 2.2µM*.
`CCc1ccc(OCC(=O)OCC(=O)c2ccc3c(c2)NC(=O)CO3)cc1` gave NPSR antag -4%[46.1 µM], Tau ThT inhib -11%, ALDH1A1 inh -4%, Tau FP inhib 2%, Tau fluor cs -11% and HPGD block -20%.
For Cc1cc(C)cc(NC(=O)c2cc(S(=O)(=O)N3CCOCC3)cn2C)c1 the results were Tau ThT inhib 4%, Tau FP inhib -11% and Tau fluor cs 3%.
For CCOC(=O)c1cccc(NC(=O)C(C)n2nc(C)c3c(C)n(-c4ccccc4)nc3c2=O)c1 (stereo unspecified) the results were Tau ThT inhib -11%, Tau FP inhib 1% and Tau fluor cs -12%.
O=C(O)CSc1ccc(Oc2ccc(SCC(=O)O)cc2)cc1 was read as NPSR antag 3%, Tau ThT inhib 0%, ALDH1A1 inh 13µM*, Tau FP inhib 1% and Tau fluor cs 8%[2.34 µM].
